Reference: PubChem BioAssay AID488975 (Johns Hopkins Ion Channel Center, 2010)
Among all 310,000 compounds or so, about 2,600 (0.84%) were called active. The sample holds actives, similar compounds and a random draw of the others, so the mix is not that of the screen.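 The calls were made as follows: active = B-score over 3 SD under the library average, and starting fluorescence ratio not unusually high; inactive = the rest.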

biological target: High affinity choline transporter 1 (Homo sapiens) (UniProt Q9GZV3); assay: inhibitors of human choline transporter CHT (AID 488975); details: CHT-expressing cells, membrane potential dye, choline response, at 10 µM; stronger effect = lower value;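 as to B-score: choline stimulus applied at its EC90 after an EC20 pre-addition; B-score computed on integrated fluorescence ratio after choline addition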
Sequence (Q9GZV3 whole entry, looked up): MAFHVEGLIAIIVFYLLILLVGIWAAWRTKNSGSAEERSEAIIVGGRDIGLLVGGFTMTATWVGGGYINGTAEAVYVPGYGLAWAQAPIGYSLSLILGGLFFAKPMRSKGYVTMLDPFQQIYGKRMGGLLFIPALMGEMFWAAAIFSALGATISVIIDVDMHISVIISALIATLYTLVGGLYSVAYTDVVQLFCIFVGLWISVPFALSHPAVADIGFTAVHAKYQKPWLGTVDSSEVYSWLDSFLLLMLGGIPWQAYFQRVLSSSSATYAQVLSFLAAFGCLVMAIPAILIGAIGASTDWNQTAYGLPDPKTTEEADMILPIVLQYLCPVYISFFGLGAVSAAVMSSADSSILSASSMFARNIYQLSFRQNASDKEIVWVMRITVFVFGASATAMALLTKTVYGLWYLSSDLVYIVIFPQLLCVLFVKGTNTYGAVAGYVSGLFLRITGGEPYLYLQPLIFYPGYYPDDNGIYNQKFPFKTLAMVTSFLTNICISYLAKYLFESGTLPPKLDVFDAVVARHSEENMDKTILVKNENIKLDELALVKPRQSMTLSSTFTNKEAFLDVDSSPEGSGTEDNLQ

Compound | B-score
Cc1ccc(NC(=O)COc2coc(CN3CCc4ccccc4C3)cc2=O)cc1Cl | inactive
CN(Cc1ccccc1F)C(=O)C(Cc1ccccc1)NC(=O)c1ccccc1 (centres undefined) | inactive
CC1CCC(CN2CCN=C2N(C)C)CC1 (centres undefined) | inactive
CCOC(=O)N1CCN(CC(=O)c2c(C)[nH]c3ccccc23)CC1 | inactive
Cc1ccccc1-n1c(C)cc(/C=N/NC(=O)c2ccc(CN3CCOCC3)cc2)c1C | -9.28 (active)
CC1(C)CC(=O)c2sc(N)nc2C1 | inactive
Cc1ccc(NC(=O)CN2CCc3ccccc3C2)cc1C | inactive
CSc1nnc(NC(=O)c2nc(S(=O)(=O)Cc3ccc(C)cc3)ncc2Cl)s1 | inactive
Cc1[nH]c2ccccc2c1C(=O)CN1CCCC(C)C1 (centres undefined) | -6.04 (active)
Cc1cc(C)n(-c2cc(Oc3ccccc3)ncn2)n1 | inactive
COC(=O)CN1C(=S)N(c2ccccc2)C(=O)C1CC(=O)Nc1ccc(Cl)cc1 (centres undefined) | inactive
COc1ccc(N(CC(=O)N2CCCCCC2)S(=O)(=O)c2ccccc2)cc1 | inactive
CC(C)C(=O)Nc1cccc(NC(=S)NC(=O)C(c2ccccc2)c2ccccc2)c1 | inactive
CCOC(=O)C1CCN(C(=O)c2oc3ccc(S(=O)(=O)N4CCCCCC4)cc3c2C)CC1 | inactive
Cc1sc2ncnc(N3CCC(C(=O)NNC(=O)c4ccc(F)cc4)CC3)c2c1C | inactive
CCn1c(SCCC(C)C)nnc1-c1c[nH]c2ccccc12 | -5.53 (active)
CC(Oc1ccc(Br)cc1)C(=O)NCC(c1ccco1)N1CCCCC1 (centres undefined) | inactive
COc1ccc(S(=O)(=O)N2CCCCC2)cc1NC(=O)c1cc([N+](=O)[O-])ccc1N1CCOCC1 | inactive
CCOC(=O)[C@H]1[C@H]2COc3ccc(Cl)cc3[C@@H]2N2C(=O)c3cc(C)ccc3NC(=O)[C@@]12C | inactive
Cc1cccc(C)c1NC(=O)c1ccc(CN2CCc3ccccc3C2)cc1 | -5.84 (active)
COc1ccc(NC(=O)c2ccccc2[N+](=O)[O-])cc1OC | inactive
O=C(Nc1ccncc1)c1ccccc1[N+](=O)[O-] | inactive

Compound | B-score
CCc1cc2c(NC3CCCC3)ncnc2s1 | inactive
Cc1ccc2nc(NC(=O)CSc3nc(=O)n(CCCN(C)C)c4c3CCC4)sc2c1 | inactive
Cc1ccc(NC(=O)C2CC(=O)N(c3ccc4c(c3)OCCO4)C2)cc1S(=O)(=O)N1CCCCCC1 (centres undefined) | inactive
COc1cc(C2C(C(=O)c3cccs3)=C(O)C(=O)N2CCN2CCOCC2)ccc1OCCC(C)C (centres undefined) | inactive
Cc1ccc(C(=O)C(C)OC(=O)Cc2n[nH]c(=O)c3ccccc23)cc1C (centres undefined) | inactive
CCOC(=O)C1CCN(c2ncnc3c2oc2ccc(Br)cc23)CC1 | inactive
CC1CN(S(=O)(=O)c2ccc(C(=O)NN3CCN(C)CC3)cc2)CC(C)O1 (centres undefined) | -5.14 (active)
CCOc1ccc(CC(=O)Nc2ccc(S(=O)(=O)Nc3cc(C)on3)cc2)cc1OCC | inactive
Cc1ccc(S(=O)(=O)N2[C@@H](c3cccc(Cl)c3)C(C(=O)O)=CC[C@H]2c2ccc(Cl)c(Cl)c2)cc1 | inactive
COc1ccc(-c2ccc3nnc(SCC(=O)Nc4ccc(NC(C)=O)cc4)n3n2)cc1 | inactive
CCCCC(=O)Nc1cc(C)c2c(=O)oc3ccccc3c2n1 | inactive
COc1ccc(NS(=O)(=O)c2ccc(C)c(C(=O)NCC(c3cccs3)N3CCOCC3)c2)cc1 (centres undefined) | inactive
O=S(=O)(Nc1ccc(Cl)cn1)c1cnc(Cl)c(Br)c1 | -8.67 (active)
O=C(CCCCCN1C(=O)c2cccc3cccc(c23)C1=O)NCc1ccco1 | inactive
O=C(Nn1c(SCc2ccc([N+](=O)[O-])cc2)nc2ccccc2c1=O)c1ccc(F)cc1 | inactive
Cc1cc(=O)[nH]c(SCc2cc(Cl)ccc2OC(F)F)n1 | inactive
O=C(O)c1ccc(/C=C2\SC(=S)N(NC(=O)c3ccc(Br)cc3)C2=O)cc1 | -5.15 (active)
Cc1ccc(C(=O)Nc2ccc3c(c2)OCO3)cc1S(=O)(=O)N1CCCCC1 | inactive
Cc1ccccc1OCC(=O)NNC(=O)c1ccc(-n2cncn2)c([N+](=O)[O-])c1 | inactive
Cc1oc2cc(Br)c(O)c(Br)c2c1C(=O)c1ccccc1 | inactive
CCOCCCN(C)C1CCN(C(=O)c2oc3ccccc3c2NC(=O)Cc2cccc([N+](=O)[O-])c2)CC1 | inactive
COc1ccc(C(=O)NC2CC2)cc1OC1CCN(Cc2cnn(C)c2)CC1 | inactive

Compound | B-score
CCCCCn1c(=O)c(C(=O)OCC)c(Cl)c2ccccc21 | -5.74 (active)
COc1ccc(C(=O)NC(=S)NNC(=O)CCc2ccccc2)cc1 | -5.23 (active)
OCc1ccc(-c2ccccc2)c(-c2ccccc2)c1 | inactive
O=C1/C(=C/c2ccc(F)cc2)SC(=S)N1CCCC(=O)N1CCCCC1CCO (centres undefined) | inactive
O=C(NCCc1ccc2c(c1)OCCO2)c1cc2ccccc2o1 | -5.1 (active)
CS(=O)(=O)N1CCN(c2ccc(C(=O)NC3C4CC5CC(C4)CC3C5)cc2[N+](=O)[O-])CC1 (centres undefined) | inactive
Cc1ccccc1-n1c(C)cc(/C=C2\NC(=O)NC2=O)c1C | -8.08 (active)
O=C(Nc1cccnc1)c1cccc(S(=O)(=O)N2CCCC2)c1 | inactive
O=C(CCc1ccccc1)NNC(=O)c1ccc(Br)cc1 | inactive
CN(C)c1ccc(Nc2c3c4c(cccc4n(C)c2=O)C(=O)c2ccccc2-3)cc1 | -9.73 (active)
Cc1ccc(Cn2ccc(NC(=O)c3cc(C(C)C)on3)n2)cc1 | inactive
CCOC(=O)c1cnc2nc(SCc3ccccc3Cl)[nH]n2c1=O | inactive
CC(Oc1cccc(Cl)c1)C(=O)Nc1ccc(S(=O)(=O)Nc2ncccn2)cc1 (centres undefined) | inactive
CC(=O)CC(CC(=O)NC1CCCCC1)c1ccccc1 (centres undefined) | inactive
CCOc1ccc(CCNC(=O)COC(=O)C2CCN(c3ccc(C(F)(F)F)cn3)CC2)cc1OCC | inactive
CC(C)OC(=O)Cn1nc(C(F)(F)F)c2c1CCCC2 | inactive
O=C(Cn1nc(C(F)(F)F)c2c1CCC2)NCc1ccc(F)cc1 | -6.14 (active)
CCC1(c2ccccc2)NC(=O)N(CC(=O)Nc2ccccc2C(=O)NC2CCCC2)C1=O (centres undefined) | inactive
CCOC(=O)C1(CCOC)CCN(Cc2cc3ccccc3s2)CC1 | inactive
COc1cc(C(=O)NCC(=O)N2CC=C(c3ccccc3)CC2)cc(OC)c1OC | inactive
